Assay outcomes: PubChem, National Center for Advancing Translational Sciences (NCATS)
HT1080 IDH1KD tx – qHTS for induction of synthetic lethality in tumor cells producing 2HG: qHTS for the HT-1080-IDH1KD cell line. HT-1080 IDH1 knockdown viability, ATP luminescence, 48 h. Potency, µM (top dose mostly 46.1 µM), inactives show at the top dose activity, negative = toxicity, hits mostly cytotoxic. 360,000 compounds, 2% hits. AID 686971, 2013;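 further: potency means the concentration at half of the fitted maximal effect; 0% = DMSO wells and -100% = cell-free medium wells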
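Assay cells: HT-1080 with IDH1 knockdown, 750 per well, RPMI/5% FBS. Exposure: 48 h at 37 °C following 2 h pre-incubation. Read: CellTiter-Glo luminescence; fitted concentration-response, curve class assigned.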
IL-1B inflam inh – qHTS for Inhibitors of Inflammasome Signaling: IL-1-beta AlphaLISA Primary Screen. THP-1 LPS/ATP IL-1B secretion, AlphaLISA, 16 h; active compounds read low. activity change, % at 57.5 µM. 360,000 compounds, 4.7% hits; in the data active means activity change below about -50%; inconclusive means mostly about -30% to -49%
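THP-1 cells pretreated 1 hr with compounds (up to 57.5 uM final), then stimulated with LPS (250 ng/mL final) plus ATP (1.25 mM final); secreted IL-1B measured by AlphaLISA after 16 hr, decreased signal indicating inhibition.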
HT1080-NT tox – qHTS for induction of synthetic lethality in tumor cells producing 2HG: qHTS for the HT-1080-NT fibrosarcoma cell line. HT-1080-NT fibrosarcoma viability, CellTiter-Glo ATP luminescence, 48 h. Potency, µM (series often up to 46.1 µM), without a hit: at the top dose activity, negative = less viability, actives largely listed as cytotoxic. 360,000 compounds, 1.6% hits. AID 686970, 2013;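 further: NT is the 2HG producing partner of a matched IDH1 knockdown line; potency means the concentration at half of the fitted maximal effect; 0% = DMSO-treated cells and -100% = media-only wells without cells; nearly all actives have a fitted effect of over 55% in size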
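HT-1080-NT fibrosarcoma cells (2HG-overproducing), 750 cells/well in RPMI with 5% FBS, dosed after 2 h and incubated 48 h at 37C. CellTiter-Glo luminescence normalized to DMSO and no-cell wells; concentration-response curves fitted and classed.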
DT40 TDP1 CPT – qHTS for Inhibitors of human tyrosyl-DNA phosphodiesterase 1 (TDP1): qHTS in cells in presence of CPT; chicken DT40 Tdp1-/-;hTDP1 cells + 20 nM CPT, ATP luminescence, 48 h; 420,000 compounds, 12% hits; Potency, µM (titrated, usually from 46.2 µM), for inactives: at the highest dose activity change, negative = growth inhibition, usual class: inhibitors; further: potency means the concentration at half of the fitted maximal effect; nearly all actives have a fitted effect of over 55% in size
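Chicken DT40 Tdp1-/- cells stably complemented with human TDP1 were seeded at 400 cells/well in medium containing 20 nM camptothecin, exposed to pin-transferred compounds, and grown at 37 °C for at least 48 hr. Viability was read as ATP luminescence.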
TDP1 cell noCPT – qHTS for Inhibitors of human tyrosyl-DNA phosphodiesterase 1 (TDP1): qHTS in cells in absence of CPT; AID 686978, 2013; DT40 Tdp1-/- hTDP1 cells, no CPT, ATP luminescence, 48 h; Potency, µM (highest dose often 46.2 µM), without a hit: at the highest dose activity change, negative = growth inhibition, hits mostly inhibitors; 420,000 compounds, 15% hits; further: potency means the concentration at half of the fitted maximal effect; nearly all actives have a fitted effect of over 55% in size
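DT40 Tdp1-/-;hTDP1 cells, no CPT (DMSO vehicle only), 400 cells/well; compounds pin-transferred; ≥48 hr, 37 °C; CellTiter-Glo 30 min RT dark, luminescence read.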
* marks the source's active call; other numbers are inactive results; u = inconclusive; x = no result given. Most compounds without a hit are left out; they make up all but 19% or so of the library. Unless noted, the call rests on the fitted dose curve; in most records, active means well fitted curve in the direction sought with a large enough effect; inconclusive means small, poorly fitted or top-dose-only effect, or another doubt; inactive means no such curve, though single readings can be large; an effect the other way counts as inactive or inconclusive. Unless noted, on the % scale 0 is the no-effect control and ±100 the full control effect.

SMILES | HT1080 IDH1KD tx | IL-1B inflam inh | HT1080-NT tox | DT40 TDP1 CPT | TDP1 cell noCPT
COc1cc(NS(=O)(=O)c2ccc3c(c2)oc(=O)n3C)cc(OC)c1OC | u | 71.5 | u | 13µM* | 9.2µM*
CC(CC(C)(C)N1CC1)=NO | 11.4% | -20.2 | 14.5% | 2.91µM* | 3.26µM*
Cc1nn(Cc2ccc(Cl)cc2Cl)c(Cl)c1C(=O)O | -6.4% | 7.7 | -0.8% | -7.2% | 9.0%
O=C(N/N=C/c1cccnc1)c1ccc(NC(=O)C(c2ccccc2)c2ccccc2)cc1 | -1.4% | 31.1 | -11.4% | 7.31µM* | 11.6µM*
Clc1cncc(N2CCNCC2)n1 | x | x | x | -4.8% | -15.9%
S=C1CN=C(c2ccccc2)c2cc(Cl)ccc2N1 | 0.1% | 2.2 | -3.1% | u | u
O=c1c2ccccc2nc(-c2ccoc2)n1-c1ccccc1Cl | u | -16.6 | -18.2% | 20.6µM* | 16.4µM*
O=C(Nc1ccccc1)N1CC2(CCN(C(=O)Oc3ccccc3)CC2)C1 | x | x | x | -16.4% | -10.5%
COc1cc(C#Cc2c(-c3cncn3C)n(C)c3ccc(-c4cnc(N5CCOCC5)nc4)cc23)cc(OC)c1 | -4.9% | u | -10.5% | 16.4µM* | 11.6µM*
C/C(O)=C1\C(=O)[C@@H]2[C@H]3c4c[nH]c5cccc(c45)C[C@H]3C(C)(C)N2C1=O | x | x | x | 10.5µM* | 8.31µM*
CSc1ccccc1NC(=O)CN(c1cccc(C)c1)S(C)(=O)=O | u | 1.1 | u | -24.3% | -26.3%
Cc1cccc(NC(N)=S)c1 | -3.7% | 27.3 | -12.5% | -22.9% | -17.7%
O=c1cc(CN2CC=C(c3ccccc3)CC2)c2c(ccc3ccccc32)o1 | u | 26.3 | 15.6% | u | 20.6µM*
CCOC(=O)[C@]12Cc3cc(C)ccc3[C@H]1N(C(C)C)C(=O)c1ccccc12 | 25.9µM* | -113.1* | 11.6µM* | 10.3µM* | 6.51µM*
N#Cc1ccc(OCC(=O)N2CCN(Cc3ccc4c(c3)OCO4)CC2)cc1 | -14.8% | -2.0 | 0.0% | 3.6% | u
COc1ccccc1-n1c(-c2ccoc2)nc2ccccc2c1=O | 0.8% | 5.1 | 1.0% | 11.6µM* | 18.4µM*
O[C@@H]1CCCC[C@H]1N1CCC(c2ccccc2)CC1 | 0.6% | 17.9 | 20.3% | 9.7% | -0.8%
OC(c1ccccc1)(c1ccc(Cl)cc1)C1CN2CCC1CC2 (centres undefined) | 16.4µM* | -70.1* | u | 16.4µM* | 18.4µM*
CCOc1ccc(-n2c(SCc3nc(-c4ccccc4C)no3)nnc2-c2ccccc2)cc1 | x | x | x | -10.3% | u
CC(C)C[C@H]1CNC(=S)N1CC1CCN(CC2CCC(C(C)(C)C)CC2)CC1 (some centres undefined) | -0.2% | -21.8 | -0.4% | 16.4µM* | 16.4µM*
O=C(NCCc1ccccc1)c1ccc2nccnc2c1 | 7.7% | 8.2 | 3.7% | u | -22.6%
On1ccccc1=S | 0.326µM* | -107.3* | 0.0411µM* | 0.13µM* | 0.0092µM*
CCOC(=O)[C@]12Cc3cc(C)ccc3[C@H]1N(Cc1ccccc1)C(=O)c1cc(F)c(F)cc12 | u | x | u | 20.6µM* | 14.6µM*
O=C1N[C@@H](Cc2ccccc2)C(=O)N2[C@H]3Nc4ccccc4[C@@]3([C@]34C[C@H]5C(=O)N[C@@H](Cc6ccccc6)C(=O)N5[C@H]3Nc3ccccc34)C[C@@H]12 | -7.6% | 0.0 | -8.0% | u | u
CC(=O)N1CCN(c2ccc(OCC3CO[C@@](Cn4ccnc4)(c4ccc(Cl)cc4Cl)O3)cc2)CC1 (some centres undefined) | x | x | x | 7.31µM* | 6.51µM*
SMILES | HT1080 IDH1KD tx | IL-1B inflam inh | HT1080-NT tox | DT40 TDP1 CPT | TDP1 cell noCPT
Cc1nc2cnc(N3CCNCC3)nc2n(C)c1=O | x | x | x | 10.2% | -19.0%
CN(C)c1ccc([N+](=O)[O-])c([N+](=O)[O-])c1 | -3.7% | -58.6* | -16.2% | u | u
Cc1ccc(OCCOc2cccc(C=C3C(=O)NC(=O)NC3=O)c2)cc1 | 13.0% | -5.4 | 9.1% | u | 18.4µM*
COC(=O)C1=C(c2ccccc2OCc2ccccc2)C[C@@H]2CC[C@H]1N2C(=O)NCc1ccc(OC)c(OC)c1 | -17.5% | -7.9 | -0.6% | 16.4µM* | 20.6µM*
CCOC(=O)[C@]12Cc3ccccc3[C@H]1N(CCC(=O)OC)C(=O)c1ccccc12 | u | x | u | 18.4µM* | 16.4µM*
CC1=C[C@@H]2c3cccc4[nH]cc(c34)C[C@H]2N(C)C1 | -0.1% | -1.5 | 1.8% | u | u
CN1CC[C@@]2(CCCN(C(=O)Oc3ccccc3)C2)C1 | x | x | x | 6.8% | 0.5%
O=c1c2ccccc2nc(-c2ccoc2)n1-c1ccccc1 | -1.2% | -4.9 | 25.7% | -26.4% | -25.5%
Cc1cccc(-n2c(-c3ccco3)nc3ccccc3c2=O)c1C | -19.7% | -6.9 | -0.4% | 8.2µM* | 16.4µM*
CCOc1cc2[nH]c(=O)n(CCCC(=O)N3CCN(c4cccc(Cl)c4)CC3)c(=O)c2cc1OCC | x | x | x | 5.8µM* | 3.26µM*
O=S(=O)(c1ccc(Cl)cc1)N1CC1c1ccccc1 (centres undefined) | -0.3% | -1.7 | -4.5% | -19.6% | -22.2%
COc1cc2[nH]c(=O)n(-c3cccc(Cl)c3)c(=O)c2cc1OC | 4.8% | -1.6 | 10.5% | -5.5% | -7.8%
O=C(c1ccccc1F)c1cn(Cc2ccccc2)c2ccccc12 | u | -6.1 | 3.5% | u | u
Cn1cc(C(=O)NCc2ccccc2)c2ccccc21 | -7.4% | -25.1 | -0.8% | u | -6.6%
CCCOP(=O)(c1ccccc1)c1ccccc1 | u | 14.4 | u | 20.6µM* | u
NC(Cc1ccc(Cl)cc1)c1csc(Nc2ccccn2)n1 (centres undefined) | u | -66.2* | 23.1µM* | 14.6µM* | 13µM*
CN1C(=O)NC(=O)[C@]2(Cc3ccccc3N3CCN(c4ccccc4)CC32)C1=O (some centres undefined) | 0.3% | 0.2 | 0.7% | u | u
